# The list is not random: actives were taken first. Their share in the collection is about 1.5%.
# MbtI inh = inhibitors of Mycobacterium tuberculosis siderophore enzyme MbtI | inhibition, % (no concentration beside the values) | P9WFX0 | 100,000 compounds, 0.89% hits | purified MbtI enzyme, fluorescence intensity read-out; in the data active = inhibition mostly above about 56%, no sharp cut-off; inactive = mostly below about 77%
# PV pol inh = inhibitors of poliovirus RNA polymerase binding and polymerization; P03300; poliovirus polymerase elongation, fluorescence polarization; active compounds read low; % elongation, % (compound at 16.7 µg/mL); 150,000 compounds, 0.66% hits; AID 588519; in the data active = % elongation below about 90%
# Target sequence (P03300 1749-2209 limits assumed): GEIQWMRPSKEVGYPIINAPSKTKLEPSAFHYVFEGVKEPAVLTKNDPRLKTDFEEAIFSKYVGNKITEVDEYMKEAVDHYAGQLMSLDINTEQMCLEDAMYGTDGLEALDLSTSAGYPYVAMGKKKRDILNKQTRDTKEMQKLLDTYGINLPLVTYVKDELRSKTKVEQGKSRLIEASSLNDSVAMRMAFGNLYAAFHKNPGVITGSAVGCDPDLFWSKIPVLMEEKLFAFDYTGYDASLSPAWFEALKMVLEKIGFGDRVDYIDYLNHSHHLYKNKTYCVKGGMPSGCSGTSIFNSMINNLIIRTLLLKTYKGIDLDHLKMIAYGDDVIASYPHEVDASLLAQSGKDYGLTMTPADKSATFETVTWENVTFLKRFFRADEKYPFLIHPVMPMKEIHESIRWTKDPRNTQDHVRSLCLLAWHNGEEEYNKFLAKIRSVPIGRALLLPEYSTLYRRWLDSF
# MenB inh = inhibitors of Mycobacterium tuberculosis MenB enzyme. MenB enzyme assay, absorbance read-out. P9WNP5. inhibition, % (test concentration not listed). 100,000 compounds, 0.43% hits; in the data active = inhibition above about 21%, passing the limit was not always enough
# * marks the source's active call; other numbers are inactive results; i = inactive; . = not tested or not shown.
SMILES,MbtI inh,PV pol inh,MenB inh
Cc1ccccc1NC(=O)CSC1=NC(=O)CC(=O)N1Cc1ccccc1,-1.9,101.0,-152.9
CC(C)c1nc(=S)c2ccccc2[nH]1,86.2,103.0,-56.3
CC1CCCC/C1=N/NC(=O)Cn1ccc(C(F)(F)F)n1 (stereo unspecified),-13.8,99.0,-18.5
CCC(C)[C@@H](CO[C@@H](Cc1ccccc1)C(=O)N[C@@H](CCS(C)(=O)=O)C(=O)OC(C)C)NC[C@@H](N)CS (stereo partly specified),66.8*,103.0,-12.6
CC(=O)Nc1ccc(NC(=O)C(Cc2ccccc2)NS(=O)(=O)c2ccc3c(c2)CCC(=O)N3)cc1 (stereo unspecified),-2.5,100.0,6.1
COCCNC(=S)N1CCN(c2ccc(S(=O)(=O)N3CCCC3)cc2)CC1,5.9,102.0,-27.6
CS(=O)(=O)Nc1nnc(CSc2ccccc2)s1,-3.0,102.0,-16.2
O=C1NC(=O)NC(=C/C=C/c2ccc(-c3ccc(Cl)cc3Cl)o2)N1,57.2*,102.0,-17.5
CCNc1nc(NN)nc(NCC)n1,-5.1,104.0,-7.2
CCC(Sc1nc(O)cc(=O)[nH]1)C(=O)Nc1nnc(C(C)C)s1 (stereo unspecified),4.2,102.0,-99.2
CN=C1S/C(=C\c2ccc(Cl)cc2)C(=O)N1C,5.6,88.0*,5.9
CCOC(=O)/C(C#N)=C\C1=C(N2CCCC2)CC(C)(C)OC1,62.2*,101.0,i
CCN(CC)C(=S)SSC(=S)N(CC)CC,98.5*,99.0,2.6
COc1cc2c(cc1OC)C(C(=O)O)CC(=O)N2 (stereo unspecified),-13.2,103.0,-12.2
Nc1c2ccccc2nc2ccccc12 (tested in a mixture with another compound),i,100.0,-3.6
O=C(/C=C/c1ccco1)NCc1ccccc1,10.9,100.0,2.9
CN(NC=C(C#N)C#N)c1cccc(F)c1C#N,-5.8,101.0,-3.8
CS/C(N)=N/S(=O)(=O)c1ccc(C)cc1,4.0,100.0,18.8
CCCCC1(O)CC(C)(C)N([O])C(C)(C)C1,-9.2,100.0,43.8*
CCCn1nnnc1COC(=O)CSc1cc(C)c2ccccc2n1,6.2,103.0,13.6
CN1CCCN(Cc2coc3ccccc3c2=O)CC1,4.7,100.0,17.4
CCCCN(CC)c1nc(N)c(C#N)c(CC#N)c1C#N,-54.0,143.0,-12.7
CC(=O)Nc1ccc(C(=O)OCC(=O)N2CCc3ccccc3C2)cc1,13.2,102.0,.
COC(=O)c1c(NC(=O)CCCOc2cccc(C)c2)sc2c1C(C(=O)OC)CC2 (stereo unspecified),.,81.0*,.
CCC(c1nnnn1Cc1ccco1)N(Cc1cccs1)Cc1cc2c(C)cc(C)cc2n2nnnc12 (stereo unspecified),-1.5,102.0,-10.9
SMILES,MbtI inh,PV pol inh,MenB inh
COc1cccc(COC(=O)c2ccc3c(c2)C(=O)N(Cc2ccncc2)C3=O)c1OC,-7.5,102.0,-23.6
CC1=C/C(=N\S(=O)(=O)c2ccccc2)C=CC1=O,101.1*,103.0,-26.9
COc1cccc(OC)c1C(=O)N(C(=O)c1c(OC)cccc1OC)c1oc(-c2ccco2)c(-c2ccco2)c1C#N,17.3,103.0,12.2
COC(=O)Nc1scc2c1c(=O)oc1ccccc12,70.9*,98.0,-20.8
CCCCNc1nc2ccccc2n1CC(=O)N1CCc2ccccc21,-15.2,103.0,-24.7
O=C1C2CCCCC2=NN1c1ccccc1 (stereo unspecified),70.5*,101.0,-17.6
O=C(Cn1c(CCCO)nc2ccccc21)N1CCc2ccccc21,96.3*,99.0,-5.4
Clc1ccccc1C1SCC2Nc3ccccc3CN21 (stereo unspecified),-4.8,105.0,70.5*
Cc1ccc(S(=O)(=O)N2CCN(c3nc(-c4ccccc4)ns3)CC2)cc1,-6.3,102.0,-14.4
CC1(C)C(=O)N(c2cccc(Cl)c2)C(=O)C1(C)C,-15.8,98.0,0.6
O=c1[nH]c(=O)n(S(=O)(=O)c2ccc(F)cc2)cc1F,-34.4,94.0,-69.6
Cc1ccc(N2C(=O)C=CC2=O)cc1,99.8*,103.0,7.1
Fc1ccccc1OCCSc1nnc2c(n1)[nH]c1ccccc12,3.1,102.0,-9.5
COC(=O)/C=C\c1cc(Br)ccc1C#N,-10.2,106.0,-41.7
CC(C)NC(=O)Cn1cc(C(F)(F)F)ccc1=O,16.6,104.0,8.0
CCNc1nc(NCC)nc(N(C)N)n1,-17.2,101.0,32.3*
Cc1cc2nc(N3CCN(S(=O)(=O)c4ccccc4)CC3)c3ccccc3n2n1,6.2,105.0,3.1
Cc1ccc(/C(N)=N\O)n1C,.,102.0,52.0*
O=C1CCC(C(=O)N[C@@H](Cc2ccccc2)c2nc3ccccc3[nH]2)=NN1,-0.3,99.0,-1.6
COC1=CC(=O)c2ccccc2C1=O,2.6,85.0*,-7.4
Cc1cc(C(=O)COc2ccc3c(c2)CCC3)c(C)n1C,16.4,106.0,-16.0

# From PubChem
